Measurements: PubChem BioAssay AID1259415 (National Center for Advancing Translational Sciences (NCATS), 2018)
Among all 410,000 compounds or so, about 18,000 (4.4%) were called active. Another 7% or so got no clear call; they are omitted. Cut-off read from the data, not from the text of the source: active = activity change below about -60%; inconclusive = no clear call, values can overlap the other calls; inactive = above about -39%. What follows is part of a selection rich in actives, with near analogues and random picks from the rest.

assay: qHTS Assay for inhibitors of the human cytomegalovirus (HCMV); conditions: HFF cells, HCMV-luciferase reporter, 72 h; at 57.5 µM; active compounds read low
Summary of the method: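 Two-dose cell screen: HFF monolayers treated with compounds and infected with luciferase-expressing HCMV at 1 PFU/cell, 72 h at 37C, then lysed for luciferase measurement.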
% is set by controls: 0 for no effect and ±100 for the full control effect.

| SMILES | activity change, negative = inhibition |
| --- | --- |
| CCc1nnc2c3ccccc3nc(N3CCN(c4ccc(C)cc4C)CC3)n12 | 2.29% (inactive) |
| CCOc1ccc(C2CC(=O)c3c([nH]c(C(=O)OCc4ccccc4)c3C)C2)cc1 (centres undefined) | -87.7% (active) |
| CCOC(=O)NN1C(=O)c2ccccc2NC1c1ccccc1O (centres undefined) | 54.6% (inactive) |
| Cc1ccc(NC(=O)N[C@H]2CC[C@@]34CCCN3C(=O)CCC[C@H]4C2Cc2ccccc2)cc1 (some centres undefined) | 26.8% (inactive) |
| Cc1ccc2c(=O)c(C(=O)c3cccc(Cl)c3)cn(CC(=O)NCc3ccccc3)c2n1 | -12.2% (inactive) |
| CCOc1ccc(-c2nonc2NC(=O)c2oc3ccc(C)cc3c2C)cc1OCC | 5.37% (inactive) |
| COc1ccccc1C(c1nnnn1C(C)(C)C)N1CCN(Cc2ccccc2)CC1 (centres undefined) | -19.3% (inactive) |
| C=CCOc1c(CNn2cn[nH]c2=S)cccc1OC | -4.48% (inactive) |
| O=C(C1CCC1)N1C[C@H]2[C@@H](c3ccccc31)[C@@H](CO)N2C(=O)c1ccccc1F | 27.8% (inactive) |
| COc1ccccc1NC(=O)c1sc2nc(C)c(C(=O)Nc3ccc(Cl)cc3)c(-c3ccc(Br)cc3)c2c1N | -104% (active) |
| Cc1ccc(CNC(=O)CCNS(=O)(=O)c2ccc3c(c2)oc(=O)n3C)cc1 | -1.91% (inactive) |
| O=C(c1cc(C(=O)N2CCN(c3ccc(F)cc3)CC2)cc([N+](=O)[O-])c1)N1CCN(c2ccc(F)cc2)CC1 | -66.2% (active) |
| O=C(N/N=C/c1ccccc1O)/C(=C/c1ccccc1)CCO | -88.1% (active) |
| O=S(=O)(c1ccc(Br)cc1)c1nnn2c1nc(N1CCOCC1)c1sccc12 | 18.7% (inactive) |
| Cn1nc(C(=O)OCC(=O)N(Cc2ccccc2)C(C)(C)C)c2ccccc2c1=O | 2.54% (inactive) |
| O=C1NCC(Nc2ccccc2)C(=O)N1 (centres undefined) | -7.88% (inactive) |
| COC(=O)Cc1nnn2c1[C@H](C)[C@H](c1ccccc1[N+](=O)[O-])OCC2 | -4.47% (inactive) |
| COc1cncc(-c2cnc3sc(NCCc4ccccn4)nn23)c1 | -64.8% (active) |
| CSc1ccc(C2C(C(=O)Nc3ccccc3)=C(C)Nc3nc4ccccc4n32)cc1 (centres undefined) | 8.38% (inactive) |
| Cc1ccc(-c2noc(-c3nnn(-c4cccc(C(F)(F)F)c4)c3N)n2)cc1 | 15.9% (inactive) |
| COc1ccc(N2CCN(S(=O)(=O)c3cc(Br)cnc3N)CC2)cc1 | 19.7% (inactive) |
| Cc1ccnc(NC(c2ccc(C(F)(F)F)cc2)c2ccc3cccnc3c2O)c1 (centres undefined) | -97.9% (active) |

| SMILES | activity change, negative = inhibition |
| --- | --- |
| N#Cc1c(NC(=O)CCCN2C(=O)c3ccccc3C2=O)oc(-c2ccccc2)c1-c1ccccc1 | -2.46% (inactive) |
| CCOc1ccc(S(=O)(=O)NCCC(=O)N2CCCCCCC2)cc1 | -33.2% (inactive) |
| COc1cc(OC)cc(-c2nc3ccccc3c(=O)n2NC(=O)c2cccnc2Cl)c1 | -24.5% (inactive) |
| CCOc1ccc(CNCCSc2nnnn2C)cc1 | -12.8% (inactive) |
| COc1ccc(-c2onc(C)c2C)cc1S(=O)(=O)NCc1cccs1 | 86.9% (inactive) |
| CC(=O)c1cc(-c2ccccc2)[nH]c1N1CCCC1 | 30.4% (inactive) |
| COc1cc(/C=N/O)cc(Br)c1OS(=O)(=O)c1ccc(C)cc1 | -76.2% (active) |
| COc1cccc(CNC(=O)C2CCC(CNS(=O)(=O)c3cccs3)CC2)c1 (centres undefined) | -3.87% (inactive) |
| CCCCc1nnc(NC(=O)CSc2nc(N)cc(=O)[nH]2)s1 | -10.9% (inactive) |
| COc1ccc(CNC(=O)c2cc3c(s2)-c2ccccc2OC3)cc1 | -13.2% (inactive) |
| Cc1cc2oc(C(=O)N(Cc3ccc(Cl)cc3)Cc3ccco3)c(C)c2cc1Cl | -14.8% (inactive) |
| CCOC(=O)N1CCc2c(sc3c2c(=O)n(Cc2ccccc2)c(=O)n3CC(=O)Nc2cccc(C)c2)C1 | -9.95% (inactive) |
| COC(=O)c1scc(-c2ccc(C)cc2)c1S(=O)(=O)Nc1cc(Cl)c(OC)cc1OC | -32.1% (inactive) |
| COc1ccc(NC(=O)CCN2CCN(CCO)CC2)cc1 | 0.59% (inactive) |
| Fc1ccc(Cn2nnnc2C(c2cccs2)N2CCCCCC2)cc1 (centres undefined) | -74.3% (active) |
| O=c1oc(-c2ccco2)nc2sc3c(c12)CCCCC3 | 69% (inactive) |
| COc1ccc(-c2cc(NCc3ccc(F)cc3)n3cnnc3n2)cc1 | -27.8% (inactive) |
| CCCCOc1ccc(NC(=O)c2cc3c(n(-c4ccc(Cl)cc4)c2=O)CCCC3=O)cc1 | 14.9% (inactive) |
| CC(=O)Nc1ccc(S(=O)(=O)N2CCN(CCCOc3cc(C)ccc3C)CC2)cc1 | -65.9% (active) |
| CCn1c(C)c(C)c2cc(C(=O)NCCc3cc(OC)ccc3OC)ccc21 | 0% (inactive) |
| CC(C)(C)C(=O)c1c(N)[nH]c(C(=O)c2ccccc2)c1-c1ccc(F)cc1 | -5.27% (inactive) |
| NNc1cccc(C=Cc2ccccc2)cc1=O | 34% (inactive) |
